Experiments:
Experiment in all cases: log2 ratio of Biotin-Ahx-Ub-VS probe labelling (fragment/DMSO); higher = less target engagement (more negative = stronger competition), active = hit call of the paper (q ≤ 0.05, log2 ratio ≤ -1)
Conditions in all cases: compound concentration: 200 uM; treatment time: 3 h
USP34 = USP34 (UniProt Q70CQ2)
Procedure, shortened: (§1)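 Labelled DUBs from HEK293T lysate were NeutrAvidin-enriched, digested with LysC and trypsin, and run by diaPASEF LC-MS/MS. Before that, each 495 µg sample in Tris/CHAPS/IGEPAL buffer with protease inhibitors was treated in triplicate with fragment at 200 µM or vehicle for 3 h, then with Biotin-Ahx-Ub-VS at 0.5 µM final for 1 h. Values are average log2 ratios of fragment over vehicle by unpaired t-test, based on global-median-normalised Spectronaut label-free quantities from proteins with ≥2 unique peptides.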

USP36 = molecular target: T1, USP36 (UniProt Q9P275)
T1 sequence (whole entry): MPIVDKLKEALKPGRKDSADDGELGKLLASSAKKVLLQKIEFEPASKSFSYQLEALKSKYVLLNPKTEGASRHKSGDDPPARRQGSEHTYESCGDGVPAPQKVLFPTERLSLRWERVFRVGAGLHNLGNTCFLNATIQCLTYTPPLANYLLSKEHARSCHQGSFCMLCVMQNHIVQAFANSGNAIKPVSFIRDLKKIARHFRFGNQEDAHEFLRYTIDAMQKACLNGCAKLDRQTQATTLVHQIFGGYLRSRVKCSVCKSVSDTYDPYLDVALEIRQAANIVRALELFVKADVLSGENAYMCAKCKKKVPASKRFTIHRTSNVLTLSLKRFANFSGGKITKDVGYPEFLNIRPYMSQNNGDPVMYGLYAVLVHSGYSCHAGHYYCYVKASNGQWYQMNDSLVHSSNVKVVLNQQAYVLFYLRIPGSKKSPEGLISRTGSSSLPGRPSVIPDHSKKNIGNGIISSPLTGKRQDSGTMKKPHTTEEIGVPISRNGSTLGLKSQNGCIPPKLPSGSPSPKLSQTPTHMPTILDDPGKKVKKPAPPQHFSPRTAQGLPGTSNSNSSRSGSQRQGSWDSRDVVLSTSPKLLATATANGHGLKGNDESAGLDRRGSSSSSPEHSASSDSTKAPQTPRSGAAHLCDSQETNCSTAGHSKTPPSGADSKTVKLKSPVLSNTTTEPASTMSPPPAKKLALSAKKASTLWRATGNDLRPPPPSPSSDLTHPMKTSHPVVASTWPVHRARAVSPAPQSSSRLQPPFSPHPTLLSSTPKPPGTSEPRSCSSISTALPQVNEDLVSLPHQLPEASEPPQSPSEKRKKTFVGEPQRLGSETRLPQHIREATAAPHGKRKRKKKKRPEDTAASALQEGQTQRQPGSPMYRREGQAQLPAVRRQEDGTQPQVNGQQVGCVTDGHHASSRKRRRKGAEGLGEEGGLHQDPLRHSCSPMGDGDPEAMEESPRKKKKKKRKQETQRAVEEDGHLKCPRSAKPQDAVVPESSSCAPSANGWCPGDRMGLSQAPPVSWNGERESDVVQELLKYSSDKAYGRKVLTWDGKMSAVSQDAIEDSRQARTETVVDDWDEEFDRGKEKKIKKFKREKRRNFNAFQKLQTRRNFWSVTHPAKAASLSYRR
Procedure, shortened: as §1

USP38 = molecular target: T2, USP38 (UniProt Q8NB14)
T2 sequence (whole entry): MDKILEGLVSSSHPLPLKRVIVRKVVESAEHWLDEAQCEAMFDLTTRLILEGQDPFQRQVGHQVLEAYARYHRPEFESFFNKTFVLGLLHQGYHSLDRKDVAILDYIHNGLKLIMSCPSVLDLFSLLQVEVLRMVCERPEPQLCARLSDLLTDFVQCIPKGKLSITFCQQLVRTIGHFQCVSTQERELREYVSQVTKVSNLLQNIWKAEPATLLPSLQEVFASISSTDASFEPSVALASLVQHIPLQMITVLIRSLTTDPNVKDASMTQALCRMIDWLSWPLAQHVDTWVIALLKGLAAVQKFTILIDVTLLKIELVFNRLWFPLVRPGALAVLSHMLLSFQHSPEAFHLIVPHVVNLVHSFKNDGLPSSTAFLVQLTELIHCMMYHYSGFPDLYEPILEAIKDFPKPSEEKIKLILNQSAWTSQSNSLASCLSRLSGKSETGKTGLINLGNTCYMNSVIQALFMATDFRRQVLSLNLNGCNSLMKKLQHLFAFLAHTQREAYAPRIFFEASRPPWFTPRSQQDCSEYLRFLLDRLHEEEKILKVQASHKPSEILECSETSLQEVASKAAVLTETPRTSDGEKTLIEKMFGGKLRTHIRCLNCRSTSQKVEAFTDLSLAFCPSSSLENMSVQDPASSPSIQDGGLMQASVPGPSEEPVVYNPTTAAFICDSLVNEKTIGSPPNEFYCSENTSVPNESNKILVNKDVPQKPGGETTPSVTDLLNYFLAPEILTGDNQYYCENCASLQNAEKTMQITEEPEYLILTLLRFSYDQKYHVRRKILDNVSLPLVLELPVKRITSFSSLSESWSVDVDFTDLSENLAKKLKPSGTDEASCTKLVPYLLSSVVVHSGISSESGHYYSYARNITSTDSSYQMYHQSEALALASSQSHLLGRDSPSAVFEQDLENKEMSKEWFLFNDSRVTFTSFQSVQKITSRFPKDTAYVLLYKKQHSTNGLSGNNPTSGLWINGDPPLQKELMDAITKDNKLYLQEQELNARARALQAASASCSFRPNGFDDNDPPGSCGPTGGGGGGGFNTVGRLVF
Procedure, shortened: as §1

USP39 = molecular target: T3, USP39 (UniProt Q53GS9)
T3 sequence (whole entry): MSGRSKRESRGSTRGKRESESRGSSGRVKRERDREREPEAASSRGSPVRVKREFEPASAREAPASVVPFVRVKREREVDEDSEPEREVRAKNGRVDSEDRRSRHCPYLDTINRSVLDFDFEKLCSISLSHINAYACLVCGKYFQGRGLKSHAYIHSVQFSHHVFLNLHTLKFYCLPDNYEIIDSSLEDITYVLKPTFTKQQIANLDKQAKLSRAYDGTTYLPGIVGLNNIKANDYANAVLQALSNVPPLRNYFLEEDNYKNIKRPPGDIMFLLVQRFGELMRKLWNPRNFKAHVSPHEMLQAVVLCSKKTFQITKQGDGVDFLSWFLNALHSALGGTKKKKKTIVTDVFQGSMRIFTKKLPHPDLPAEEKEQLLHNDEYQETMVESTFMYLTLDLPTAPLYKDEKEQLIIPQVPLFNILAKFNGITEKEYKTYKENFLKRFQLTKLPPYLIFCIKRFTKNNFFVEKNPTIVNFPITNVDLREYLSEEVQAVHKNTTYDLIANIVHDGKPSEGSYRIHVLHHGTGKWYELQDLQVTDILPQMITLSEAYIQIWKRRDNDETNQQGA
Procedure, shortened: as §1

USP4 = molecular target: T4, USP4 (UniProt Q13107)
T4 sequence (whole entry): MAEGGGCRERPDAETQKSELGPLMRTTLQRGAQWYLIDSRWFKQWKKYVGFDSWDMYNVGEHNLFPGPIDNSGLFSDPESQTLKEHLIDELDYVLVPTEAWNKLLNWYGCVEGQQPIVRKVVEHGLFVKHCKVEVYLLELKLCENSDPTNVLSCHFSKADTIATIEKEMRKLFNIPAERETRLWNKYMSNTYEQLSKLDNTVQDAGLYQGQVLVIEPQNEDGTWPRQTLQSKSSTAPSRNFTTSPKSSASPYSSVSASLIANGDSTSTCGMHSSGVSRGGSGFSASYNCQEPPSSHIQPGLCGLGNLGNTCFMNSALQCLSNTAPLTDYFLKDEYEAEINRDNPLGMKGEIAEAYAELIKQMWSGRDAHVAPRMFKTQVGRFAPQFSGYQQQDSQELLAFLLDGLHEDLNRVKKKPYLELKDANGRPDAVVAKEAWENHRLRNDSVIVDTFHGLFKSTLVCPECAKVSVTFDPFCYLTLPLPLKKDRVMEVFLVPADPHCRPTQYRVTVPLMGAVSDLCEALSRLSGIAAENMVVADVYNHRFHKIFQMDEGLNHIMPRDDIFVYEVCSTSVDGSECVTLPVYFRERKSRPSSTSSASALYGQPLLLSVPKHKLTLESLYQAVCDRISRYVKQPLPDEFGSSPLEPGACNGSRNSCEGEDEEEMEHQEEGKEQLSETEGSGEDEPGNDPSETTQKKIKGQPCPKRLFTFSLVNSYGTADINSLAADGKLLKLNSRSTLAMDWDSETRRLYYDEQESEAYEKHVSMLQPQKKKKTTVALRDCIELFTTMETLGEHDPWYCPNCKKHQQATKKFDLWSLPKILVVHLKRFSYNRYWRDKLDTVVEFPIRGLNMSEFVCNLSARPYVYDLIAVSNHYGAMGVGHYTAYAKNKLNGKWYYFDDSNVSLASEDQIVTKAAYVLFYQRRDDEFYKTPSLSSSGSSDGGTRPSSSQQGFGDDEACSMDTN
Procedure, shortened: as §1

Measured: log2 ratio of Biotin-Ahx-Ub-VS probe labelling

USP34, sequence (Q70CQ2 whole entry, the tested form may be a part): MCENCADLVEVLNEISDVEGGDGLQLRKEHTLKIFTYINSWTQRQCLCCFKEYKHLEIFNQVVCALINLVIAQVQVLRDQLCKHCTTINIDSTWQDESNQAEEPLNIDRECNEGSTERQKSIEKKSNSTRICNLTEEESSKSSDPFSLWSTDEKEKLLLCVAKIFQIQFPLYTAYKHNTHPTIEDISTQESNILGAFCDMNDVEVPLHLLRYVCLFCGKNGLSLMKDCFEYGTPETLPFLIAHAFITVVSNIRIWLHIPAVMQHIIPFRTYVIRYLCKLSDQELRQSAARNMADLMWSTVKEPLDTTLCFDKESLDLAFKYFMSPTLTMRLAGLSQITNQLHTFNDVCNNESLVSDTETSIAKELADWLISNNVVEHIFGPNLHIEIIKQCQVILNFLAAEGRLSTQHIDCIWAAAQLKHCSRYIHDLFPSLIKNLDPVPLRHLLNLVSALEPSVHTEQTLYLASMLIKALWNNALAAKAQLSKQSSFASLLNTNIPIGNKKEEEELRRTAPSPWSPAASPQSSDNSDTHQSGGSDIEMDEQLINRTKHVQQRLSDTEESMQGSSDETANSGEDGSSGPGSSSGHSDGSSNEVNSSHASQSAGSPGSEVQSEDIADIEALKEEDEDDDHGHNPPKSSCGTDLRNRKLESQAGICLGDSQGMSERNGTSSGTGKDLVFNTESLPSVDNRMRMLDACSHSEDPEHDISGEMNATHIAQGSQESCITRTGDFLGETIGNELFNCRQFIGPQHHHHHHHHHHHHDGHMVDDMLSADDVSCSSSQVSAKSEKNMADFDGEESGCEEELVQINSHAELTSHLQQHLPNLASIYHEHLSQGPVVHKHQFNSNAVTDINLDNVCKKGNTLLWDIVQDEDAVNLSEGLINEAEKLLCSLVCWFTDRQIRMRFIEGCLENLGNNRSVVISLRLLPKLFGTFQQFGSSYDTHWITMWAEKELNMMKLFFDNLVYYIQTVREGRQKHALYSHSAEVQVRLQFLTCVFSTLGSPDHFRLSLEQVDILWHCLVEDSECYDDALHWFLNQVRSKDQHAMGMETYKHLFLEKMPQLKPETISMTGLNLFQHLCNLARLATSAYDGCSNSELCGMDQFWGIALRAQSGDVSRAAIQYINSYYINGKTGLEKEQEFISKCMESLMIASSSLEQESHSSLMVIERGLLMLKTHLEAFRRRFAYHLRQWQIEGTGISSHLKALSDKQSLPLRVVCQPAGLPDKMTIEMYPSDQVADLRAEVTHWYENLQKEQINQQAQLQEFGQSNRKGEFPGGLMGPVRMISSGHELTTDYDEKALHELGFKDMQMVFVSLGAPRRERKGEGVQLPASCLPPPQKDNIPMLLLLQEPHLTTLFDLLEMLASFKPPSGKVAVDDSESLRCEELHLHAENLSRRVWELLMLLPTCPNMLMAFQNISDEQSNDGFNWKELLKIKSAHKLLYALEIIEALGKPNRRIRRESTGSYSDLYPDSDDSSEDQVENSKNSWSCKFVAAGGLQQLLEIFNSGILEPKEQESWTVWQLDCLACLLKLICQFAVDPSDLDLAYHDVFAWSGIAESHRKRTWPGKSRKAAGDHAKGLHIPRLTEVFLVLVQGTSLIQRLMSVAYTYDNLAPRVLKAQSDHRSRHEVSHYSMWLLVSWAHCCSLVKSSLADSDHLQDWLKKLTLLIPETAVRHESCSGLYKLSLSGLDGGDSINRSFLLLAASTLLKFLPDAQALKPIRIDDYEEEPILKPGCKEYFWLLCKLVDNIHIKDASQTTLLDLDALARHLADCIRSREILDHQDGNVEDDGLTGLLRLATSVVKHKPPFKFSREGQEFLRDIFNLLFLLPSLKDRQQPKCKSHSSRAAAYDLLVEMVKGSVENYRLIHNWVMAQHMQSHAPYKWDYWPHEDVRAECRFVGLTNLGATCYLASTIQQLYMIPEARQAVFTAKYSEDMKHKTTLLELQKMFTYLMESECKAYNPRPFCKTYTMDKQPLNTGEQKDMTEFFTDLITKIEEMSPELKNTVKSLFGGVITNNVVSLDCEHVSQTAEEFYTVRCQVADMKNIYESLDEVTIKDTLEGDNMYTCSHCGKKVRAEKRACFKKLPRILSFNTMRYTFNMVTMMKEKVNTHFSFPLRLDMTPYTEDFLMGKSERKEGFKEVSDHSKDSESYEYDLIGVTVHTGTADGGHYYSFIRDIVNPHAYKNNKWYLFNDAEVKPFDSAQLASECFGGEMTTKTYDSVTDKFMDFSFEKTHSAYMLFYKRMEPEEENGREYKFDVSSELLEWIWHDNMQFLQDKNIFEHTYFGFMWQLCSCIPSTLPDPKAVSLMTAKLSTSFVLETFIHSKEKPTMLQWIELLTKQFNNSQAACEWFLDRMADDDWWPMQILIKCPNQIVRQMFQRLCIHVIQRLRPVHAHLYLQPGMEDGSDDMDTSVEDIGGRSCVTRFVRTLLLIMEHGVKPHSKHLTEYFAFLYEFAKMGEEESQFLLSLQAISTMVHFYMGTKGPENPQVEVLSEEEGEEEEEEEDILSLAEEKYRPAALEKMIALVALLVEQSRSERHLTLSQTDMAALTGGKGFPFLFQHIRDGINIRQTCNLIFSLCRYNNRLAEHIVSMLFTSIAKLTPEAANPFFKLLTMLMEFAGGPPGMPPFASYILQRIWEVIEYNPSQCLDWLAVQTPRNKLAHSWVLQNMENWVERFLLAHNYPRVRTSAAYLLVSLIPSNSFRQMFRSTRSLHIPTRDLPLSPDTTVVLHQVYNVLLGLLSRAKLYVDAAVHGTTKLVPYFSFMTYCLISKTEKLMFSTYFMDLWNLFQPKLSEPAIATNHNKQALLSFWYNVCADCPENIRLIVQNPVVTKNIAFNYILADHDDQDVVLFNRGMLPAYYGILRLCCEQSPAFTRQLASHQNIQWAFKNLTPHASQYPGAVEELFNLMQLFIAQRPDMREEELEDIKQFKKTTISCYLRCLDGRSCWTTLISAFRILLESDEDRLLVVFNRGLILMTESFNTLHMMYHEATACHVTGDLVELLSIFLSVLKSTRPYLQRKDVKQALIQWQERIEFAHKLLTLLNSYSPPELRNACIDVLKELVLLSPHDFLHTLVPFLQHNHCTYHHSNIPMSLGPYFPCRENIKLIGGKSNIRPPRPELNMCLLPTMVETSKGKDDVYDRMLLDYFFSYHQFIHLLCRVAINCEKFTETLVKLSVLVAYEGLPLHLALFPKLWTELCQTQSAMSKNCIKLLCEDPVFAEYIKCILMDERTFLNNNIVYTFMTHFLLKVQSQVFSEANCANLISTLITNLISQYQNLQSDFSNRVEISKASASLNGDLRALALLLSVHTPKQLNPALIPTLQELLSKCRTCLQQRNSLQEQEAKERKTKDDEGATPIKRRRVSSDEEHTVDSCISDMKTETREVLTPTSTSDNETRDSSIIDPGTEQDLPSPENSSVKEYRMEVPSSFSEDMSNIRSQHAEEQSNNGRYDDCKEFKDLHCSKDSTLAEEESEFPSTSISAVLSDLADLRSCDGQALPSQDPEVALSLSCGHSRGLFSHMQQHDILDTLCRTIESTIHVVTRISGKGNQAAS

Cl.O=C(CCl)NCCN1CCc2ccccc21
inactive: USP34 -0.536 | USP36 -0.231 | USP38 -0.723 | USP39 0.178 | USP4 -0.666
